Among the data in the supplement of paper PMC6555819 are PBM binding z-score values, retold here.

The first assay relates to PPARg DBDmut IVT, anti-PPARg (DBD mutation: PPARg1 K132A/R137A, NR concentration 270 nM). Kind of assay: PBM binding z-score (relative to random genomic background probes); higher = stronger binding; sequences stand for … in GC…GCGATTGACAGCGTAGAATGAAGG
The method, boiled down:
(§1)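 Random background probes are the reference for binding z-scores. These scores derive from regression-normalized fluorescence on custom Agilent 4×180K protein-binding microarrays incubated 1 h with ligand-free nuclear receptor dimers. Binding was detected with antibodies against each partner (one per run).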
The sequence CCAGACAGGAGAGAAGGTAACTCAGCCTCGATTA returned a PBM binding z-score of -0.373.

For the sequence CGTCAAAGTTCAAGGTAACGTACCAGAAAGCAGC, the PBM binding z-score came to 0.599.

Consider TCTAGTTGGTCACGGAAGTCACACACGACGGGTA, for which the PBM binding z-score worked out at 0.841.

For ATATGTAGGTTATCGGTTCATTCAGTTTGCGCAT, the PBM binding z-score stood at 4.75.

Sequence CCTAGCAGGCCAATGTGGGTCACTCAAGGCTTGA displayed a PBM binding z-score of -1.11.

As to TCATATAGGTAATACAGGTGAAAGTTGGCATCTA, the PBM binding z-score was found to be 1.27.

Sequence GCTAGCATGCCATTTGGGTCACTCAATGACGGGC yielded a PBM binding z-score of -0.739.

For CGTCAAAGTTCAAGGTAACGTTACAGAAAGCAGC, the PBM binding z-score is 1.08.

As to CCTTACGGGTCAAGGTTATAGCACGGGTGGTACG, the PBM binding z-score is -0.257.

Consider CGAACTAGGGCATCCAGGACAGTGAATACATTGA, for which the PBM binding z-score was determined as 1.16.

In turn, TTATCAAGGTGAAGGTCGTTGATCCCTCTGTAGA returned a PBM binding z-score of 0.341.

The sequence CCAGACAGGTGAAATGTAACTCAGTCTGGTACGC had a PBM binding z-score of -0.0118.

GATTCAGGGTCAAGGCCAGAGTACGCGTATTGAT: the PBM binding z-score was 0.0606.

CGTCCAAGGTCAATGCTAGGTAAGTGAAAGCATT came in with a PBM binding z-score of -0.137.

Sequence CTCGAAAGGTCGTGCTCAGGTGACTATACCAAAC had a PBM binding z-score of 0.674.

GCTGCTAGGTCCGGTTGGTCAGCTAACGGGTACG gave a PBM binding z-score of -1.49.

Regarding TTACCAAGGTGAGCTGAGGTCGTTGACCCAACTC, the PBM binding z-score was -0.41.

On to TCTATTAGTTGACGGGCAACCGACGAGTCCGTTT, for which the PBM binding z-score was 0.317.

As to TTACCAAGGTGAACGTCGTTGATCCCTCTGTAGA, the PBM binding z-score stood at 1.09.

As to GCTATTAGTCGAAAGGGCAACCGAATGATTCTCG, the PBM binding z-score is 0.0546.

Sequence CCTAGCAGGCTAGGGTCACTCAAGCATTTCGCTT registered a PBM binding z-score of -1.59.

As for CGTCCAAGGTCAAAAGTCAGTGAAGAGATGACGG, the PBM binding z-score was -0.048.

For ATCGAAAGATCGTGAGGTGAGTATACAGAAAGGC, the PBM binding z-score turned out to be 0.767.

As for CCTCGGAGGACCACAGGAGGTCAGAGCTGCCAGA, the PBM binding z-score was -1.46.

In the case of TCGAGTAGGTTACCAATGGGGTATTCAGCTTTCT, the PBM binding z-score is -0.0236.

Take AGAACGAGGGCACGCTGAGATGATAGCAGAGTAG: the PBM binding z-score amounted to 0.133.

As for ATCTCTAAGTAAAGTTCAGTGAAAGATCGATAGA, the PBM binding z-score stood at 1.06.

In the case of TCTTGTAGATCAAAAGAGGTTAAGAAAGTGCGCT, the PBM binding z-score is 0.122.

As to ATATGTAGGTTAAGGGTCATTCAGGTTGGTTCGC, the PBM binding z-score came out at 1.61.

As for CGAACTAGGTCACTGACAGGACAGTGAATAGTAA, the PBM binding z-score came out at 0.583.

Consider CCTACTGGGCCATCACGTCATTGATATCAACGTT, for which the PBM binding z-score worked out at 0.151.

In turn, ACCATTAGTTGAGACGAGGGCAACCGATAGGTTG returned a PBM binding z-score of -0.276.

TCGAGTAGGTTACCAATGGGGCATTCTGCTTTCT registered a PBM binding z-score of -0.867.

Regarding CAAACTAGGTCAAGAGGTCAATGTCCGCTTCCCG, the PBM binding z-score amounted to 0.644.

With TAGCCTAGGTCATTCATGGGCCAGTATAGAAAGC, the PBM binding z-score is 0.314.

In turn, GCTTACGGGTCAAAGGTAATAGCATGAATAGAAT gave a PBM binding z-score of 0.842.

Regarding TTACCAAGGTAAAGGTCGTTGATCCCTCTGTAGA, the PBM binding z-score was found to be 0.564.

Take TCTTGTAGATCAACAGGGGGTTAAGAAAGATCGA: the PBM binding z-score turned out to be 7.46.

As to CAAACTAGGTCAAGGCCAAAGTCGGTTTGTGCCA, the PBM binding z-score was determined as 3.41.

As to CCAGACAGTTGAGAAGGTAACTCAGCCTCGATTA, the PBM binding z-score is -0.051.

A further assay concerns PPARg homodimer (NR concentration 180 nM). Described as above. In a few lines:
as §1
Take CCAGACAGGAGAGAAGGTAACTCAGCCTCGATTA: the PBM binding z-score amounted to 0.786.

CGTCAAAGTTCAAGGTAACGTACCAGAAAGCAGC: the PBM binding z-score turned out to be 4.5.

For TCTAGTTGGTCACGGAAGTCACACACGACGGGTA, the PBM binding z-score was found to be 1.08.

On to ATATGTAGGTTATCGGTTCATTCAGTTTGCGCAT, for which the PBM binding z-score was 2.66.

In the case of CCTAGCAGGCCAATGTGGGTCACTCAAGGCTTGA, the PBM binding z-score turned out to be 0.296.

Sequence TCATATAGGTAATACAGGTGAAAGTTGGCATCTA displayed a PBM binding z-score of 1.53.

Take GCTAGCATGCCATTTGGGTCACTCAATGACGGGC: the PBM binding z-score is -0.305.

Sequence CGTCAAAGTTCAAGGTAACGTTACAGAAAGCAGC came in with a PBM binding z-score of 3.53.

Regarding CCTTACGGGTCAAGGTTATAGCACGGGTGGTACG, the PBM binding z-score was 1.58.

In turn, CGAACTAGGGCATCCAGGACAGTGAATACATTGA returned a PBM binding z-score of 0.204.

In turn, TTATCAAGGTGAAGGTCGTTGATCCCTCTGTAGA came in with a PBM binding z-score of 1.18.

Sequence CCAGACAGGTGAAATGTAACTCAGTCTGGTACGC gave a PBM binding z-score of 0.686.

The sequence GATTCAGGGTCAAGGCCAGAGTACGCGTATTGAT yielded a PBM binding z-score of 3.59.

CGTCCAAGGTCAATGCTAGGTAAGTGAAAGCATT returned a PBM binding z-score of 1.55.

For CTCGAAAGGTCGTGCTCAGGTGACTATACCAAAC, the PBM binding z-score worked out at 1.85.

GCTGCTAGGTCCGGTTGGTCAGCTAACGGGTACG: the PBM binding z-score was -1.32.

For TTACCAAGGTGAGCTGAGGTCGTTGACCCAACTC, the PBM binding z-score turned out to be 0.266.

On to TCTATTAGTTGACGGGCAACCGACGAGTCCGTTT, for which the PBM binding z-score was 0.156.

Turning to TTACCAAGGTGAACGTCGTTGATCCCTCTGTAGA, the PBM binding z-score is 0.021.

GCTATTAGTCGAAAGGGCAACCGAATGATTCTCG yielded a PBM binding z-score of 0.852.

As for CCTAGCAGGCTAGGGTCACTCAAGCATTTCGCTT, the PBM binding z-score came to 1.58.

In turn, CGTCCAAGGTCAAAAGTCAGTGAAGAGATGACGG had a PBM binding z-score of 1.17.

The sequence ATCGAAAGATCGTGAGGTGAGTATACAGAAAGGC registered a PBM binding z-score of -0.197.

CCTCGGAGGACCACAGGAGGTCAGAGCTGCCAGA yielded a PBM binding z-score of 1.3.

TCGAGTAGGTTACCAATGGGGTATTCAGCTTTCT: the PBM binding z-score is -0.0597.

Turning to AGAACGAGGGCACGCTGAGATGATAGCAGAGTAG, the PBM binding z-score is 0.5.

With ATCTCTAAGTAAAGTTCAGTGAAAGATCGATAGA, the PBM binding z-score stood at 1.44.

Regarding TCTTGTAGATCAAAAGAGGTTAAGAAAGTGCGCT, the PBM binding z-score was 0.373.

ATATGTAGGTTAAGGGTCATTCAGGTTGGTTCGC: the PBM binding z-score worked out at 4.

As to CGAACTAGGTCACTGACAGGACAGTGAATAGTAA, the PBM binding z-score worked out at 1.33.

CCTACTGGGCCATCACGTCATTGATATCAACGTT gave a PBM binding z-score of 0.3.

ACCATTAGTTGAGACGAGGGCAACCGATAGGTTG gave a PBM binding z-score of 0.403.

Turning to TCGAGTAGGTTACCAATGGGGCATTCTGCTTTCT, the PBM binding z-score was -0.334.

For the sequence CAAACTAGGTCAAGAGGTCAATGTCCGCTTCCCG, the PBM binding z-score amounted to 3.95.

The sequence TAGCCTAGGTCATTCATGGGCCAGTATAGAAAGC yielded a PBM binding z-score of 1.08.

GCTTACGGGTCAAAGGTAATAGCATGAATAGAAT returned a PBM binding z-score of 1.61.

Consider TTACCAAGGTAAAGGTCGTTGATCCCTCTGTAGA, for which the PBM binding z-score was found to be 1.72.

In turn, TCTTGTAGATCAACAGGGGGTTAAGAAAGATCGA gave a PBM binding z-score of 1.07.

In turn, CAAACTAGGTCAAGGCCAAAGTCGGTTTGTGCCA showed a PBM binding z-score of 3.12.

As for CCAGACAGTTGAGAAGGTAACTCAGCCTCGATTA, the PBM binding z-score amounted to 1.22.
